# Compound activity deposited in PubChem by Broad Institute.
# In the library only some 6.8% were active in any assay of this set; here they are far more common.
# C diff growth = C. difficile growth inhibitors, primary screen, HTS. hit rate 0.25% among 86,000. Clostridium difficile clinical isolate growth, OD600, 24 h; hits give low values. growth activity, negative = inhibition, % at 16 µg/mL (by protocol). AID 1259249, 2017;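 active = mean growth activity at or below -80% and every replicate also at or below -80%; inconclusive = mean at or below -80% but some replicate above -80%; inactive = mean growth activity above -80%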
# T cruzi growth-1 = T. cruzi intracellular proliferation inhibitors, primary screen, cell-based, beta-gal Tulahuen parasites, NIH3T3 host, luminescence. T. cruzi beta-gal in NIH3T3, GalScreen luminescence, 90 h. inhibition, % at 8.34 µM. hit rate 5.9% among 77,000. AID 624255, 2012;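 active = mean inhibition above about 93%, with at least 55% of replicates each passing it, limit read from the data, passing the limit was not always enough; inconclusive = only one of those two conditions holds; inactive = neither condition holds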
# Pf Dd2 inh = P. falciparum Dd2 growth inhibitors, primary screen, SYBR Green fluorescence, single dose replicates; activity change, % at 10 µM; 72 h; hits give low values; AID 1159554, 2015; hit rate 2.3% among 94,000; in the data active = activity change below about -80%; inconclusive = no clear call, values can overlap the other calls
# T cruzi growth-2 = T. cruzi intracellular proliferation inhibitors, confirmation, cell-based, NIH3T3 host, beta-gal parasite, luminescence, cherry-pick; T. cruzi beta-gal in NIH3T3, GalScreen luminescence, 90 h; hit rate 72% among 5,600; shares compounds with T cruzi growth-1; inhibition, % at 8.35 µM;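 active = mean replicate inhibition above about 95% and at least 55% of replicates individually reaching it, limit read from the data; inconclusive = only one of the two criteria is met; inactive = neither criterion is met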
# T cruzi growth-3 = inhibitors of intracellular T. cruzi replication, confirmation, NIH3T3 host cells, beta-gal parasites, cherry-pick, set 2; shares compounds with T cruzi growth-1; T. cruzi beta-gal in NIH3T3, GalScreen luminescence, 90 h; inhibition, % at 2.09 µM; hit rate 21% among 5,600; AID 651740, 2012;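 active = mean inhibition above about 95%, with at least 55% of replicates also reaching it, limit read from the data; inconclusive = meets just one of the two conditions; inactive = meets neither condition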
# NIH3T3 tox = cytotoxicity in mouse NIH/3T3 fibroblasts, confirmation, cytotoxicity control for T. cruzi proliferation inhibitor project, cell-based, cherry-pick, single point | shares compounds with T cruzi growth-1 | NIH/3T3 viability, CellTiter-Glo ATP luminescence, 90 h | cytotoxicity (signal decrease), % at 8.35 µM | hit rate 14% among 5,600 | AID 651742, 2012;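 active = mean signal decrease across replicates above about 35% based on untreated-well scatter, with enough replicates individually passing, limit read from the data; inconclusive = no rule stated though some were filed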
# 3T3 cytotox 2 = NIH/3T3 fibroblast cytotoxicity, confirmation, cytotoxicity control, cell-based, cherry-pick, single point, set 2; shares compounds with T cruzi growth-1; NIH/3T3 viability, CellTiter-Glo ATP luminescence, 90 h; inhibition, % at 24.9 µM; hit rate 56% among 5,600;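 active = mean loss of cell viability signal at or above a set limit, and enough replicates individually reaching it; inconclusive = meets only the mean limit or only the replicate share; inactive = meets neither condition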
# A number is an active result; 0 = inactive; ? = inconclusive; - = no result shown.
SMILES,C diff growth,T cruzi growth-1,Pf Dd2 inh,T cruzi growth-2,T cruzi growth-3,NIH3T3 tox,3T3 cytotox 2
COc1cccc(S(=O)(=O)N(C)C[C@H]2Oc3cc(C4=CCCC4)ccc3S(=O)(=O)N([C@@H](C)CO)C[C@H]2C)c1,0,0,0,-,-,-,-
O=C(O)C[C@@H]1C=C[C@@H](NC(=O)c2ccccc2F)[C@@H](CO)O1,-,0,0,-,-,-,-
Cc1noc(C)c1S(=O)(=O)N(C)C[C@@H]1OCCCC[C@@H](C)Oc2ccc(NS(=O)(=O)c3ccc(Cl)cc3)cc2C(=O)N([C@@H](C)CO)C[C@H]1C,0,0,0,-,-,-,-
C[C@@H]1CN([C@H](C)CO)C(=O)Cc2cc(NC(=O)Cc3cn(C)c4ccccc34)ccc2O[C@@H]1CN(C)Cc1ccc(Oc2ccccc2)cc1,0,0,0,-,-,-,-
Cc1ccc(S(=O)(=O)Nc2ccc3c(c2)C(=O)N([C@H](C)CO)C[C@H](C)[C@H](CN(C)C(=O)Nc2ccccc2)OCCCC[C@H](C)O3)cc1,-,100,0,109,0,0,0
C[C@@H]1CN([C@@H](C)CO)C(=O)c2cc(NS(=O)(=O)c3ccccc3)ccc2O[C@H]1CN(C)Cc1ccc(C(=O)O)cc1,0,0,0,-,-,-,-
COc1cccc(S(=O)(=O)N(C)C[C@H]2Oc3ncc(C#CC(C)C)cc3C(=O)N([C@@H](C)CO)C[C@H]2C)c1,0,109,0,0,0,0,49
COc1ccccc1CNC(=O)C[C@@H]1C[C@@H]2c3cc(NC(=O)Cc4ccncc4)ccc3O[C@@H]2[C@H](CO)O1,0,0,0,-,-,-,-
CC(C)NC(=O)Nc1cccc2c1O[C@@H](CN(C)Cc1ccc(C(=O)Nc3ccccc3N)cc1)[C@@H](C)CN([C@H](C)CO)C2=O,0,-,0,-,-,-,-
COc1ccc(-c2ccc3c(c2)[C@H]2[C@H](CCN2C(=O)Cc2ccncc2)[C@H](CO)N3)cc1,0,0,0,-,-,-,-
CC(C)CC#Cc1ccc2c(c1)O[C@H](CN(C)Cc1cccnc1)[C@@H](C)CN([C@H](C)CO)S2(=O)=O,0,96.2,-,104.0,100.0,0,104.5
COCC#Cc1ccc([C@H]2[C@@H](CO)N3CCCCN(S(=O)(=O)c4ccccc4F)C[C@@H]23)cc1,0,107,0,106,0,0,0
N#C[C@H]1N[C@H](CO)[C@@H]1c1ccc(C#CC2CCCC2)cc1,0,0,0,-,-,-,-
C[C@@H]1CN([C@@H](C)CO)C(=O)c2cc(NS(=O)(=O)c3ccc(F)cc3)ccc2O[C@@H](C)CCCCO[C@@H]1CN(C)Cc1ccc2c(c1)OCO2,-,118.8,0,106.0,0,0,97.3
CC(C)NC(=O)Nc1ccc2c(c1)C(=O)N([C@H](C)CO)C[C@H](C)[C@H](CN(C)C(=O)CCCN(C)C)OCCCC[C@H](C)O2,0,0,0,-,-,-,-
COc1ccc(-c2cnc3c(c2)C(=O)N([C@H](C)CO)C[C@H](C)[C@H](CN(C)S(=O)(=O)c2cn(C)cn2)O3)cc1,0,0,0,-,-,-,-
C[C@H](NC(=O)N(C)C[C@@H]1OCc2ccccc2-c2c(n(C)c3ccccc23)C(=O)N([C@@H](C)CO)C[C@@H]1C)c1ccccc1,0,0,0,-,-,-,-
O=C(C1CCCCC1)N1C[C@@H]2[C@H](c3ccccc31)[C@H](CO)N2Cc1ccccc1Cl,0,105,0,99,0,0,0
CCCC#Cc1ccc([C@@H]2[C@H](CO)N3CCCCN(CC4CC4)C[C@@H]23)cc1,0,0,0,-,-,-,-
C[C@@H]1CN([C@H](C)CO)S(=O)(=O)c2ccc(C3=CCCCC3)cc2O[C@H]1CN(C)C(=O)C1CCCCC1,0,108.8,0,104.6,0,0,104.6
CCCN(C)C[C@H]1Oc2cc(C#Cc3ccncc3)ccc2S(=O)(=O)N([C@@H](C)CO)C[C@H]1C,0,-,0,-,-,-,-
NCC[C@@H]1CC[C@H](NC(=O)C2CC2)[C@H](CO)O1,0,-,0,-,-,-,-
